In PubChem BioAssay (NCI):
The panel holds about 79,000 compounds, 15% with a hit somewhere; the sample as a whole holds those more often. Calls of active or inactive are those of the source. Cut-off read from the data, not from the text of the source: active = growth inhibition above about 70%; inactive = the rest.

Assays:
[1] = NCI Yeast Anticancer Drug Screen. Data for the rad50 strain (AID 155);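 note: 0% = growth of vehicle-only cultures of the same strain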; conditions: S. cerevisiae rad50 strain growth inhibition; at 50.0 µM; active compounds read high
Outline: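 Genetically altered yeast (DNA repair pathway); compound treatment; growth inhibition vs vehicle ctrl.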

[2] = NCI Yeast Anticancer Drug Screen. Data for the mec2-1 strain (AID 157); conditions: S. cerevisiae mec2-1 strain, at 50.0 µM, active compounds read high
Outline: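 Vehicle-treated cultures served as reference for growth inhibition of compound-exposed mec2-1 yeast.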

[3] = NCI Yeast Anticancer Drug Screen. Data for the cln2 rad14 strain (AID 165);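 note: 0% = growth equal to vehicle treated cultures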; conditions: S. cerevisiae cln2 rad14 strain, at 50.0 µM, active compounds read high
Outline: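 Each compound was tested on cln2 rad14 yeast. Inhibition of growth was calculated against vehicle-exposed controls.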

[4] = NCI Yeast Anticancer Drug Screen. Data for the bub3 strain (AID 167); conditions: S. cerevisiae bub3 mutant strain, at 50.0 µM, active compounds read high
Outline: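 Yeast carrying a defined mutation is treated with each compound, and growth is compared with that of vehicle-exposed cells to give inhibition.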

[5] = NCI Yeast Anticancer Drug Screen. Data for the mlh1 rad18 strain (AID 175); conditions: S. cerevisiae mlh1 rad18 strain growth inhibition; at 50.0 µM; active compounds read high
Outline: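 Vehicle-treated cultures served as the reference for growth inhibition in a yeast strain carrying DNA damage repair alterations exposed to each compound.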

[6] = NCI Yeast Anticancer Drug Screen. Data for the sgs1 mgt1 strain (AID 161);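 note: 0% = growth of cultures given vehicle only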; conditions: S. cerevisiae sgs1 mgt1 strain, at 50.0 µM, active compounds read high
Outline: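 Genetically altered yeast, compound exposure, growth inhibition relative to vehicle.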

Measured: growth inhibition

CN(C)C(=O)Oc1cc(O)cc([N+](=O)[O-])c1
inactive: [1] -5.45% | [2] -11.1% | [3] -6.35% | [4] 24.1% | [5] -28.1%

CCOc1cc(CCNC)c2c(ccc3ccc(OC)c(O)c32)c1OC
inactive: [1] 27.2% | [2] -0.4% | [3] 26.9% | [4] -7.2% | [5] -36.8%

O=C=Nc1ccc(Cl)cc1
inactive: [1] -10.2% | [2] -14.9% | [3] -21.4% | [4] -2.45% | [5] -15.9%

CCCCN(CCCC)C(=O)C1C=C2c3cccc4[nH]cc(c34)CC2N(C)C1 (centres undefined)
inactive: [1] -0.85% | [2] -1.3% | [3] -13.2% | [4] 6.65% | [5] 37.4%

Nc1nc(-c2cccc(S(=O)(=O)F)c2)cs1
inactive: [1] 42.5% | [2] 20.8% | [3] 41.5% | [4] 51.1% | [5] 34.6%

C[CH2][Pb]([CH2]C)([CH2]C)[N]1C(=O)c2c(Cl)c(Cl)c(Cl)c(Cl)c2C1=O
active: [5] 78.3%
inactive: [1] 67.7% | [2] 34.5% | [3] 25.4% | [4] 33.8%

O=N[O-].[Co].[NH-]CC[NH-].[NH-]CC[NH-].[NH2-]
inactive: [1] 5.35% | [2] 7.5% | [3] 4.95% | [4] 4.85% | [5] -2.4%

ClCCN(CCCl)CC(Cl)COc1cccc2ccccc12 (centres undefined)
inactive: [1] 12.2% | [2] 11.6% | [3] -1.6% | [4] 25.2% | [5] 30.4%

O=C(O)c1ccc([N+](=O)[O-])c([N+](=O)[O-])c1
inactive: [1] 22.2% | [2] 4.95% | [3] 7.05% | [4] 10% | [5] 24.6%

CCCCN(CCCC)CC(O)c1cc(Cl)c(Cl)cc1C (centres undefined)
inactive: [1] 10.5% | [2] -13.2% | [3] -1.3% | [4] 27.4% | [5] 25.3%

NC(=O)Cc1ccccc1
inactive: [1] -17.1% | [2] -14.9% | [3] 8.75% | [4] -2.45% | [5] 24.9%

CC(C)(C)c1cc2c(=O)o[s+]3oc(=O)c(c1)c23
inactive: [1] 10.2% | [2] -8.75% | [3] 1.35% | [4] 6.15% | [5] 14.8%

CC(SC(C)C(=O)N/N=C/c1ccc(N(CCCl)CCCl)cc1)C(=O)N/N=C\c1ccc(N(CCCl)CCCl)cc1 (centres undefined)
inactive: [1] -0.45% | [2] -0.55% | [3] -10.7% | [4] 5.05% | [5] 26.1%

CCOC(=O)CNCCC1(CC)C(=O)NC(=O)NC1=O
inactive: [1] -0.55% | [2] -8.2% | [6] 2.15% | [4] -0.6% | [5] -12.8%

Clc1cccc2ccccc12
inactive: [6] 0.1%

NC(Cc1ccccc1)c1nn[nH]n1 (centres undefined)
inactive: [6] -35.6%

CC1=C[C@H]2O[C@@H]3[C@H](OC(=O)CCl)[C@@H](O)[C@](C)(C2(COC(=O)CCl)CC1)[C@@]31CO1 (some centres undefined)
active: [1] 91.8% | [6] 92.7% | [3] 91.6% | [4] 92.2% | [5] 91.2%

CC1=C(C)C(=O)O[C@@H]([C@](C)(O)[C@]2(O)CC[C@@]3(O)[C@@H]4C[C@H]5O[C@]56[C@@H](O)C=CC(=O)[C@]6(C)[C@H]4CC[C@]23C)C1
inactive: [1] 14.9% | [6] 10.7% | [3] 13.4% | [4] 20.1% | [5] 12.8%

CN(C)CCN1C(=O)CN=C(c2ccccc2Cl)c2cc(Cl)ccc21
inactive: [1] 15.8% | [6] 27% | [3] 2.75% | [4] 0.2% | [5] 27.6%

NC1=Nc2ccccc2Sc2ccccc21
inactive: [1] -19.2% | [6] -44.5% | [3] 2.5% | [4] -23.5% | [5] -33.8%

C=C1C(=O)OC2CCN3CC=C(COC(=O)C(C)(O)C4(CO4)C1C)C23 (centres undefined)
inactive: [1] 11.1% | [6] -20.9% | [3] -12.8% | [4] -35.5% | [5] -59.5%

CN1CCCC1c1ccc[n+](C)c1 (centres undefined)
inactive: [1] -2.95% | [6] 5.6% | [3] -8.65% | [4] 2.1% | [5] 3.35%

Clc1ccc([C@H]2N[C@@H]2c2ccccn2)cc1
inactive: [1] 11.2% | [6] 13.7% | [3] -8.45% | [4] 9.15% | [5] -5.55%

Cc1ccc(C(=O)Nc2ccc(CP(=O)(O)O)cc2)cc1NC(=O)Nc1cc(C(=O)Nc2ccc(CP(=O)(O)O)cc2)ccc1C
inactive: [1] 3.55% | [6] -30.1% | [3] 11.9% | [4] -29.1% | [5] 7.45%

CC(=O)c1cccc(S(=O)(=O)F)c1
inactive: [1] -9.7% | [6] -3.25% | [3] 13% | [4] -14.9% | [5] -11.8%

N#CC(OC1OC(C(=O)O)C(O)C(O)C1O)c1ccccc1 (centres undefined)
inactive: [1] 17.2% | [6] -5.3% | [3] 3% | [4] 0.6% | [5] 2.25%

C[N+]1([O-])C2CCC1CC(OC(=O)C(O)c1ccccc1)C2 (centres undefined)
inactive: [1] 1.45% | [5] 3.4%

O=C1C(Cl)=C(Cl)C1(Cl)Cl
inactive: [1] -3.5% | [5] -2.65%

CC(C)(O)[C@H]1[C@@H]2OC(=O)[C@H]1[C@]1(O)C[C@H]3OC34C(=O)O[C@H]2[C@@]41C (some centres undefined) (tested in a mixture with another compound)
inactive: [1] 1.05% | [6] 19.6% | [3] -9.25% | [4] -12.4% | [5] -65.3%

CCC1C2Cc3ccc(O)cc3C1(CC)CCN2C (centres undefined)
inactive: [1] 10.6% | [6] -42.5% | [3] -1.65% | [4] -77.2% | [5] -13.2%

O=C(O)C1CCCN1[N+](=O)[O-] (centres undefined)
inactive: [1] -21.7% | [6] -5.15% | [3] -12.9% | [4] -5.55% | [5] -8.15%

O=[C-]/C=C/c1ccccc1.[C-]#[O+].[C-]#[O+].[Fe+2].[c-]1ccccc1
inactive: [1] 21.8% | [6] 5.95% | [3] -3% | [4] -7.1% | [5] 7.15%

CCOP(=O)(O)C1CCCC(C)[N-]1.CCOP(=O)(O)C1CCCC(C)[N-]1.[Cu+2] (centres undefined)
inactive: [1] 49.4% | [6] 31.7% | [3] 45.2% | [4] 2.9% | [5] 26.6%

CC1=CC(=Nc2ccc(N(CCCl)CCCl)cc2)C=CC1=O
inactive: [1] -6.1% | [6] -28.4% | [3] 14.2% | [4] -7.9% | [5] 5.35%

COc1cc2cc(c1Cl)N(C)C(=O)CC(OC(=O)C(C)C)C1(C)OC1C(C)C1CC(O)(NC(=O)O1)C(OC)/C=C/C=C(C)C2 (centres undefined)
inactive: [2] -9.9% | [6] -19.4% | [3] -22.8% | [4] -21.2% | [5] -3.7%

O=C1OCC2(CO)SC(c3ccccc3)NC12 (centres undefined)
inactive: [1] -11.1% | [6] -17.1% | [3] -20.6% | [4] -4.6% | [5] -7.45%

O=[N+]([O-])c1cccc2cccnc12
inactive: [2] -13.8% | [6] 6.75% | [3] 4.2% | [4] 0.4% | [5] -1.75%

CC1CCC2C(C)C(=O)OC3OC4(C)CCC1C32OO4 (centres undefined)
inactive: [1] -7.55% | [3] 27.8% | [4] 18.2% | [5] 2.7%

CN(/N=C/c1ccnc2ccccc12)c1c([N+](=O)[O-])cc([N+](=O)[O-])cc1[N+](=O)[O-]
inactive: [1] -0.25% | [6] -18.8% | [3] 18.9% | [4] -10% | [5] -8.4%

Cc1c([As](=O)(O)O)ccc2nc3c(C)c([As](=O)(O)O)ccc3nc12
inactive: [2] 1.25% | [6] 15.4% | [3] 9.25% | [4] 2.4%

CCOP(=S)(NCCCOC)OCC
inactive: [1] 0.25% | [6] 12.3% | [3] -32.4% | [4] 22.6% | [5] 2.4%

FC(F)(F)c1ccc(Cl)c(NC2=NCCCS2)c1
inactive: [1] -7.85% | [6] 2.15% | [3] 2.05% | [4] 0.4% | [5] -3.6%

COC1=CC2CCC3C(CCC4(C)C(OC(C)=O)CCC34)C2(C)CC1 (centres undefined)
inactive: [1] 13.2% | [6] 1.2% | [3] 4.1% | [4] -13.3% | [5] -6.8%

CC(C)[C@@H]1ON1C(C)c1ccccc1 (some centres undefined)
inactive: [1] 21.3% | [6] 25.8% | [3] 11.6% | [4] 27.4% | [5] 16%

CCC1(C(C)C=C(C)C)C(=O)NC(=O)NC1=O (centres undefined)
inactive: [1] -28.6% | [6] -4.75% | [3] 1.45% | [4] 10.3% | [5] -10.2%

CC(C)CC1C(=O)NCCC(NC(=O)C(N)Cc2ccc(O)cc2)C(=O)NC(Cc2ccccc2)C(=O)NC(Cc2ccccc2)NC1=O (centres undefined)
inactive: [1] -1.2% | [6] -23.9% | [3] 3.9% | [4] -10.8% | [5] -28.1%

CCOC(=N)N1[C@H](C)[C@@H]1C
inactive: [1] 43.1% | [6] -42.1% | [3] -19% | [4] -43.1% | [5] -6.95%
